Reference: PubChem BioAssay
Potency and affinity values are given separately. Inconclusive results are not listed. The source made the active and inactive calls. Unless noted, the rule behind the calls is not given here.

Legend:
[1] = RMG-1 ovarian cancer cell viability loss – cherry-pick, dose response (AID 687029;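 active = signal drop whose fitted half-maximal concentration is at most twice the top valid dose, in every test run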;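 note: cells exposed to compound for 96 hours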)
[2] = IOSE-T80 viability loss, PAX8-independent line – cell-based, cherry-pick, selectivity assay for PAX8 inhibitor project, dose response (AID 687032;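 active = fitted half-maximal concentration for viability loss no higher than twice the top valid dose, in every repeat run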;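 note: cells exposed to compound for 96 h before reading; 0% = neutral control wells and -100% = 2 µM mitoxantrone kill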)
[3] = CMV-driven luciferase expression suppression in HEK293 – cell-based, luminescence, dry powder, counter-screen for Pax8 inhibitor project, dose response (AID 743020;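 active = signal-lowering compounds whose fitted half-maximal concentration is at or below twice the top tested dose in every run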;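 note: HEK293 cells stably expressing the CMV luciferase reporter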)
[4] = general cell-killing toxicity readout – plate reader, dry powder samples, cytotoxicity control for PAX8 inhibitor project, dose response (AID 743021)
[5] = IGROV1 cell killing – plate reader, dry powder samples, PAX8 inhibitor project, dose response (AID 743043);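 note: more negative means fewer viable cells or more cytotoxicity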
[6] = toxicity toward immortalized ovarian surface epithelium – cell-based, plate reader, dry powder samples, cytotoxicity control for PAX8 inhibitor project, dose response (AID 743045);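 note: 0% = neutral control median and -100% = positive control median; more negative values mean more cell killing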
[7] = A2780 cell killing – plate reader, dry powder samples, cytotoxicity control, dose response (AID 743046);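 note: 0% = neutral control wells and -100% = cytotoxic reference compound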
[8] = OVCAR8 cell viability loss – plate reader, dry powder samples, PAX8 project, dose response (AID 743197)
[9] = OVCAR-3 cell viability loss – plate reader, dry powder samples, PAX8 inhibitor project, dose response (AID 743044); details: max activity: at 35 µM, active compounds read low unless noted

Measured: max activity

O=C(C[C@@H]1CC[C@@H]2[C@H](COC[C@@H](O)CN2S(=O)(=O)c2cccc(Cl)c2)O1)Nc1ccc(-c2ccccc2)cc1
inactive: [1] | [2] | [3] | [4] | [5] | [6] | [7] | [8]

Cc1ccc(-c2ccc([C@H]3[C@@H](CO)N4CCCCN(C(=O)Nc5cccc(F)c5)C[C@H]34)cc2)cc1
inactive: [1] | [2] | [3] | [4] | [5] | [6] | [8]

CS(=O)(=O)N1CC(=O)N2[C@H](CO)[C@H](c3ccc(C#CCC4CCCC4)cc3)[C@H]2C1
inactive: [1] | [2] | [3] | [4] | [5] | [6] | [8]

COc1ccccc1-c1ccc2c(c1)[C@@H]1[C@@H](CCN1S(=O)(=O)c1ccccc1F)[C@H](CO)N2
inactive: [1] | [2] | [3] | [4] | [5] | [6] | [7] | [8]

COc1ccc(-c2ccc3c(c2)[C@H]2[C@H](CCN2S(=O)(=O)c2ccc(OC)cc2)[C@@H](CO)N3C)cc1
inactive: [1] | [2] | [3] | [4] | [5] | [7]

COc1ccc(S(=O)(=O)Nc2ccc3c(c2)C(=O)N([C@@H](C)CO)C[C@@H](C)[C@@H](CN(C)Cc2ccc(C(F)(F)F)cc2)OCCCC[C@@H](C)O3)cc1
inactive: [1] | [2] | [3] | [4] | [5] | [7]

O=C(Nc1ccc(F)cc1)N[C@H]1CC[C@H](CCNC(=O)c2cc(Cl)cc(Cl)c2)O[C@H]1CO
inactive: [1] | [2] | [3] | [4] | [5] | [6] | [7] | [8]

C[C@H]1CN([C@@H](C)CO)C(=O)Cc2cc(NC(=O)Nc3ccc(F)cc3)ccc2O[C@H]1CN(C)Cc1ccc(Cl)c(Cl)c1
inactive: [1] | [2] | [3] | [4] | [5] | [6] | [7] | [8]

C[C@@H]1CN([C@H](C)CO)C(=O)c2cc(NS(=O)(=O)c3ccc(Cl)cc3)ccc2O[C@@H](C)CCCCO[C@@H]1CN(C)Cc1ccc(Cl)c(Cl)c1
inactive: [1] | [2] | [3] | [4] | [5] | [6] | [8]

COc1cccc(-c2ccc3c(c2)[C@H]2[C@H](CCN2C(=O)NC2CCCCC2)[C@@H](CO)N3C)c1
inactive: [1] | [2] | [3] | [4] | [5] | [6] | [8]

O=C(C[C@@H]1C[C@H]2c3cc(NC(=O)Nc4ccc(C(F)(F)F)cc4)ccc3O[C@H]2[C@H](CO)O1)NCc1ccc(Cl)cc1
inactive: [1] | [2] | [3] | [4] | [5] | [6] | [7] | [8]

COCC(=O)N1CCCCN2[C@H](C1)[C@@H](c1ccc(-c3ccc(C)cc3)cc1)[C@@H]2CO
inactive: [1] | [2] | [3] | [4] | [5] | [6] | [7] | [8]

COc1ccc2c3c(n(C)c2c1)[C@@H](CO)N(C(=O)Nc1ccc(F)cc1)CC31CCN(S(=O)(=O)c2cccc(C)c2)CC1
inactive: [1] | [2] | [3] | [4] | [5] | [6] | [7] | [8]

CC(C)NC(=O)N(C)C[C@H]1OCCCC[C@H](C)Oc2ccc(NC(=O)Nc3ccc(C(F)(F)F)cc3)cc2C(=O)N([C@H](C)CO)C[C@@H]1C
inactive: [1] | [2] | [3] | [4] | [5] | [6] | [7] | [8]

C[C@@H]1CCCCO[C@H](CN(C)Cc2ccc(C(=O)Nc3ccccc3N)cc2)[C@@H](C)CN([C@@H](C)CO)C(=O)c2cc(NS(=O)(=O)c3ccc(Cl)cc3)ccc2O1
inactive: [1] | [2] | [3] | [4] | [5] | [7]

COc1cccc(S(=O)(=O)N2CCCCN3[C@@H](CO)[C@@H](c4ccc(C#CCC(C)C)cc4)[C@@H]3C2)c1
inactive: [1] | [2] | [3] | [4] | [5] | [6] | [7] | [8]

COc1ccc(CN(C)C[C@@H]2OCCCC[C@H](C)Oc3ccc(NC(=O)Nc4ccc(C(F)(F)F)cc4)cc3C(=O)N([C@H](C)CO)C[C@@H]2C)cc1
inactive: [1] | [2] | [3] | [4] | [5] | [6] | [7] | [8]

C[C@H]1CN([C@@H](C)CO)C(=O)c2c(c3ccccc3n2C)-c2ccccc2CO[C@@H]1CN(C)S(=O)(=O)c1ccsc1
inactive: [1] | [2] | [3] | [4] | [5] | [6] | [8]

C[C@@H]1CN([C@H](C)CO)C(=O)c2cccc(NC(=O)Nc3cccc4ccccc34)c2O[C@H]1CN(C)C(=O)Nc1ccc(C(F)(F)F)cc1
inactive: [1] | [2] | [3] | [4] | [5] | [6] | [7] | [8]

C[C@H](O)C#Cc1ccc2c(c1)O[C@@H](CN(C)Cc1ccc(-c3ccccc3)cc1)[C@H](C)CN([C@H](C)CO)S2(=O)=O
inactive: [1] | [2] | [3] | [4] | [5] | [7]

C[C@@H]1CCCCO[C@@H](CN(C)S(=O)(=O)c2ccc(Cl)cc2)[C@H](C)CN([C@@H](C)CO)C(=O)c2cc(N(C)C)ccc2O1
inactive: [1] | [2] | [3] | [4] | [5] | [6] | [7] | [8]

O=C(C[C@@H]1C[C@@H]2c3cc(NC(=O)Cc4ccncc4)ccc3O[C@@H]2[C@H](CO)O1)NCc1ccc(-c2ccccc2)cc1
inactive: [1] | [2] | [3] | [4] | [5] | [6] | [7] | [8]

C[C@H]1CCCCO[C@@H](CN(C)Cc2ccc3c(c2)OCO3)[C@@H](C)CN([C@@H](C)CO)C(=O)c2cc(NC(=O)Nc3ccc(F)cc3)ccc2O1
inactive: [1] | [2] | [3] | [4] | [5] | [6] | [7] | [8]

Cc1cccc(S(=O)(=O)N2CC[C@@H]3[C@H]2c2cc(C4=CCCCC4)ccc2N[C@@H]3CO)c1
inactive: [1] | [2] | [3] | [4] | [9] 9.72% [at 4.2 µM, active compounds read low] | [6]

Cc1cccc(S(=O)(=O)N2CC[C@@H]3[C@H](CO)N(C)c4ccc(-c5ccc(C#N)cc5)cc4[C@@H]32)c1
inactive: [1] | [2] | [3] | [4] | [5] | [6] | [7] | [8]

C[C@@H]1CCCCO[C@H](CN(C)Cc2ccccc2)[C@H](C)CN([C@@H](C)CO)C(=O)c2cc(NC(=O)Nc3ccc(C(F)(F)F)cc3)ccc2O1
inactive: [1] | [2] | [3] | [4] | [5] | [7] | [8]

C[C@H](CO)N1C[C@H](C)[C@H](CN(C)CC2CCCCC2)Oc2ccc(NS(=O)(=O)c3ccc(Cl)cc3)cc2CC1=O
inactive: [1] | [2] | [3] | [4] | [5] | [6] | [7] | [8]

C[C@@H]1CN([C@H](C)CO)C(=O)c2cc(NS(=O)(=O)c3cccs3)ccc2O[C@@H](C)CCCCO[C@H]1CN(C)Cc1ccc(Cl)c(Cl)c1
inactive: [1] | [2] | [3] | [4] | [5] | [6] | [7] | [8]

C[C@H](CO)N1C[C@H](C)[C@@H](CN(C)Cc2ccc(C(F)(F)F)cc2)OCCCC[C@H](C)Oc2ccc(NC(=O)Cc3ccccc3)cc2C1=O
inactive: [1] | [2] | [3] | [4] | [5] | [6] | [7] | [8]

C[C@@H]1CCCCO[C@H](CN(C)Cc2ccc(C(F)(F)F)cc2)[C@H](C)CN([C@@H](C)CO)C(=O)c2cc(NC(=O)c3ccccc3)ccc2O1
inactive: [1] | [2] | [3] | [4] | [5] | [7]

C[C@@H]1CCCCO[C@@H](CN(C)C(=O)Nc2ccc(F)cc2)[C@H](C)CN([C@H](C)CO)C(=O)c2cc(NS(=O)(=O)c3ccc(Cl)cc3)ccc2O1
inactive: [1] | [2] | [3] | [4] | [9] 17.7% | [6] | [7]

COc1ccc(NC(=O)N2CCCCN3[C@H](CO)[C@H](c4ccc(C#Cc5ccccc5)cc4)[C@H]3C2)cc1
inactive: [1] | [2] | [3] | [4] | [9] -17.7% | [6] | [7] | [8]

C[C@@H]1CN([C@@H](C)CO)C(=O)Cc2cc(NC(=O)C3CCCCC3)ccc2O[C@H]1CN(C)Cc1ccc(Cl)c(Cl)c1
inactive: [1] | [2] | [3] | [4] | [9] -14.6% [at 8 µM, active compounds read low] | [6] | [7] | [8]

C[C@@H]1CCCCO[C@@H](CN(C)Cc2ccc(Cl)c(Cl)c2)[C@H](C)CN([C@H](C)CO)C(=O)c2cc(NS(=O)(=O)c3ccc(Cl)cc3)ccc2O1
inactive: [1] | [2] | [3] | [4] | [9] -24.1% | [6] | [7]
